The supplement of paper PMC11001985
A number with no mark means an inactive call.

compound: C#CCNC(=O)CCSSCCC(=O)NCCc1ccc(C=O)c(C=O)c1; experiment: lysine labeling ratio R10:1 (500 µM / 50 µM probe), SILAC-ABPP in living cells; higher = lower intrinsic lysine reactivity toward the probe, active = 2 or less; conditions: HeLa; probe concentrations 500 vs 50 µM
How it was run: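 Forward and reverse SILAC label swaps were used with living light and heavy HeLa cells in PBS at room temperature, which were given an alkyne-tagged, disulfide-linked lysine probe at 50 µM or 500 µM. R is the per-lysine filtered median high-probe/low-probe MS1 peptide ratio, with the median then taken across both swap directions. Values are limited to 20.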

UniProt P29401, sequence (P29401 whole entry): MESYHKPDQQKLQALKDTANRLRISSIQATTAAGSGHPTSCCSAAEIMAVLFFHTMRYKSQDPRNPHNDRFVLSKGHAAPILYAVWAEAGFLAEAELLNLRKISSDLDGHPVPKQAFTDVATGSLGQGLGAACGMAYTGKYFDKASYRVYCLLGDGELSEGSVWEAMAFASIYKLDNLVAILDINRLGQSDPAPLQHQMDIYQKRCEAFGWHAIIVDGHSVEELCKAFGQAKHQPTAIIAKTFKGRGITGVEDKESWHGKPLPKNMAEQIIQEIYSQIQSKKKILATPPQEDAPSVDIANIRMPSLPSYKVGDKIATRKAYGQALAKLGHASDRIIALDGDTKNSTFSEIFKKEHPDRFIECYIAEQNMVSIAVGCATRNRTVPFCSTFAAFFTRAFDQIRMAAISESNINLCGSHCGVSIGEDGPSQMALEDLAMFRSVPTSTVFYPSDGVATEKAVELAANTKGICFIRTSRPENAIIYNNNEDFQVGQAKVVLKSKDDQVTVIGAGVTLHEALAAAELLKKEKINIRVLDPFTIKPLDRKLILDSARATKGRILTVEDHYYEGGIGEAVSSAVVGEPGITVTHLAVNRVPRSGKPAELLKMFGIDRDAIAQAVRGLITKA
UniProt Q9Y624, sequence (Q9Y624 whole entry, stated change not applied): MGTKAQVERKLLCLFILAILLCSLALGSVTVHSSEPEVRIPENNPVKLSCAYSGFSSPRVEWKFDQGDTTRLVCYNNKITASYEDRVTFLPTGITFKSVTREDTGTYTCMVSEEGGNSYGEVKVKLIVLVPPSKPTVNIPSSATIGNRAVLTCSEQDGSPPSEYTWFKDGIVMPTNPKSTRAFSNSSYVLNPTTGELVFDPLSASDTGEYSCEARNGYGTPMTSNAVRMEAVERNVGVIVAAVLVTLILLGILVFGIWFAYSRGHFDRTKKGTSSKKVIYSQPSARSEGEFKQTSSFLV
UniProt Q8NFJ5, sequence (Q8NFJ5 whole entry): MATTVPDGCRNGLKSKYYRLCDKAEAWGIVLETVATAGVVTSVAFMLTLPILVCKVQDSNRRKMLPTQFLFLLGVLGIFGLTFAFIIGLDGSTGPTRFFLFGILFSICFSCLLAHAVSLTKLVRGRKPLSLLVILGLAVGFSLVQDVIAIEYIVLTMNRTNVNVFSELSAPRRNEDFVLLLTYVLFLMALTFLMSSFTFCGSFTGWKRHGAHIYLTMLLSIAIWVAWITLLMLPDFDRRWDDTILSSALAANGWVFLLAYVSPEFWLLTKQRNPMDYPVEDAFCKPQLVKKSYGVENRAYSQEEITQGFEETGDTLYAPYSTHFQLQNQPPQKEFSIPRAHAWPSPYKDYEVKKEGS
UniProt Q9Y6W5, sequence (Q9Y6W5 whole entry): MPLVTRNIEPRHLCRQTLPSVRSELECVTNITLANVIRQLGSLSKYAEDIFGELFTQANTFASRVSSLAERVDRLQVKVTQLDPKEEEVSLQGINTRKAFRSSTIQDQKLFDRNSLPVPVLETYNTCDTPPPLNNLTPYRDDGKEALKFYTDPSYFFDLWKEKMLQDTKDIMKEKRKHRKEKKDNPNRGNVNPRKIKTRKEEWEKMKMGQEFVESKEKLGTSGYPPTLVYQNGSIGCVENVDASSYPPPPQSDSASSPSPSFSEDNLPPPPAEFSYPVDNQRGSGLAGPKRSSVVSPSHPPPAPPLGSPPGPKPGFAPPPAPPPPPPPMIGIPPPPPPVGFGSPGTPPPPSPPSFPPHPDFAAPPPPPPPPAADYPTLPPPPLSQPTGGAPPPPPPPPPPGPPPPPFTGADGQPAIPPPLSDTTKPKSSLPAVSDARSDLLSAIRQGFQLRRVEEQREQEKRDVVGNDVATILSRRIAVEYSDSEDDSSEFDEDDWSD
UniProt P30041, sequence (P30041 whole entry): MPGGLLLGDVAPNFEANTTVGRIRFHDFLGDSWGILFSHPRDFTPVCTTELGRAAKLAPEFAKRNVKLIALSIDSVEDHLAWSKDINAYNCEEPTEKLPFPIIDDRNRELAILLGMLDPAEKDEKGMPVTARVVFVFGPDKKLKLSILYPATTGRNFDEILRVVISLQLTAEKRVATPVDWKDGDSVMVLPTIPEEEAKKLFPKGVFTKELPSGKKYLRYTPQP
UniProt Q04721, sequence (Q04721 whole entry): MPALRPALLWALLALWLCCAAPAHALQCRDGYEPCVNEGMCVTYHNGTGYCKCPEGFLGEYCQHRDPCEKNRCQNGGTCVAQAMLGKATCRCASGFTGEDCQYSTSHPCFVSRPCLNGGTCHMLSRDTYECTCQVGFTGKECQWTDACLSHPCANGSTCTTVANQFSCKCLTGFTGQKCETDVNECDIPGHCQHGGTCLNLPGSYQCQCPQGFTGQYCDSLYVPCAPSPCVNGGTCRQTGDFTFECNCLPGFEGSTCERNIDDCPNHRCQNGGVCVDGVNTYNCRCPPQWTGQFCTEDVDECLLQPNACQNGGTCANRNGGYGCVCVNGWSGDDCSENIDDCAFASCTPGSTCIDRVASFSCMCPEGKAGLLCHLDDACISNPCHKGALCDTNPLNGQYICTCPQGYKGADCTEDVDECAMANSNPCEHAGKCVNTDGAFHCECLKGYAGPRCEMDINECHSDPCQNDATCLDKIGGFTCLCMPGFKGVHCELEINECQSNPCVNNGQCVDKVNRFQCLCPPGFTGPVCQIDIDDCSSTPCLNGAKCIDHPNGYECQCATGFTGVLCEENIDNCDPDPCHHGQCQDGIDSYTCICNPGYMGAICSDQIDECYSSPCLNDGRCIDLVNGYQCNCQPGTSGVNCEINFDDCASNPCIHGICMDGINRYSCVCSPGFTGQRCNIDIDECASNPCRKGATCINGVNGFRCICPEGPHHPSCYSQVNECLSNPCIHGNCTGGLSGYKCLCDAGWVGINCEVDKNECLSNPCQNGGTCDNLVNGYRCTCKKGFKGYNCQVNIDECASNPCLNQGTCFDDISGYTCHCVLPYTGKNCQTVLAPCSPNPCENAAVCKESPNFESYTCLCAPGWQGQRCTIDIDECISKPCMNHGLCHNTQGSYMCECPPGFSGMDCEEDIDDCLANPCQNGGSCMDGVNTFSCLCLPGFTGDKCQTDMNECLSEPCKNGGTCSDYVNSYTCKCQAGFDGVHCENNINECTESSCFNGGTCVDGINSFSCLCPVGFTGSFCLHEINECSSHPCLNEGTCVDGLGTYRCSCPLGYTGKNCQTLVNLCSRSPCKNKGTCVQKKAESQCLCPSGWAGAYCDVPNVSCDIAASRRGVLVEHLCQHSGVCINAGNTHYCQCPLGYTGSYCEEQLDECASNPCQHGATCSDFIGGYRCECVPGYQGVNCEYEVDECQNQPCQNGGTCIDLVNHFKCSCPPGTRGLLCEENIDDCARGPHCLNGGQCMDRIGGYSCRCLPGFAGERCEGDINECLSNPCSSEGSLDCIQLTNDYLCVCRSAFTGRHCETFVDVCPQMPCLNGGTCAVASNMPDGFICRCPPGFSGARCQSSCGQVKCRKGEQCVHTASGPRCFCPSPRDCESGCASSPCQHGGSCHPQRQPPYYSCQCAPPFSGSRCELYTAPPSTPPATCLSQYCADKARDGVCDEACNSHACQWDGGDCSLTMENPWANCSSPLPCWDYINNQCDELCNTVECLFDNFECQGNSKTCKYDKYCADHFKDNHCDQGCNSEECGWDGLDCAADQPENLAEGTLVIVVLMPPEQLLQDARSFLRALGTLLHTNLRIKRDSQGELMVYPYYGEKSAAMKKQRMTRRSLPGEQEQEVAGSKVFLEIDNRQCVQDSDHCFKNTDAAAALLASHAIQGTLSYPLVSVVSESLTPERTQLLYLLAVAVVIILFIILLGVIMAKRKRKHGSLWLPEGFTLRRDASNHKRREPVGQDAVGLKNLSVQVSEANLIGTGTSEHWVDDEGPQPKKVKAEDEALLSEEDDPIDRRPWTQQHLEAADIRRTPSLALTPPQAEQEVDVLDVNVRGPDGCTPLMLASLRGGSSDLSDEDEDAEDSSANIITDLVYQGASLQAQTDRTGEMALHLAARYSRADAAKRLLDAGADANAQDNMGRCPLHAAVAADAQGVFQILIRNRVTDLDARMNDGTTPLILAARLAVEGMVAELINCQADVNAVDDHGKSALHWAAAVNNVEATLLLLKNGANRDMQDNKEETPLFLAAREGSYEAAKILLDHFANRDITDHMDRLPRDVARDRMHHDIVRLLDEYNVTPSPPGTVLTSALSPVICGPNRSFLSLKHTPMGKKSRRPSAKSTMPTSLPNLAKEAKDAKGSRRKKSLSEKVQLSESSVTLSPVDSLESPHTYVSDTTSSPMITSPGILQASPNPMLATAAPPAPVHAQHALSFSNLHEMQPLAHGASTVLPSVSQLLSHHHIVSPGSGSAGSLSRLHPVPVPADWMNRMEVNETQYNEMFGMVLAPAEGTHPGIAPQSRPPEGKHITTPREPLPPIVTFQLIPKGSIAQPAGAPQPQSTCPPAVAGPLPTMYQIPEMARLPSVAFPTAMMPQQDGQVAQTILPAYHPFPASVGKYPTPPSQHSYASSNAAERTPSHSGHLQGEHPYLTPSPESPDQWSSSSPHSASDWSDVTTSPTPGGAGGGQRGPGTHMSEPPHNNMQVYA
UniProt P30101, sequence (P30101 whole entry): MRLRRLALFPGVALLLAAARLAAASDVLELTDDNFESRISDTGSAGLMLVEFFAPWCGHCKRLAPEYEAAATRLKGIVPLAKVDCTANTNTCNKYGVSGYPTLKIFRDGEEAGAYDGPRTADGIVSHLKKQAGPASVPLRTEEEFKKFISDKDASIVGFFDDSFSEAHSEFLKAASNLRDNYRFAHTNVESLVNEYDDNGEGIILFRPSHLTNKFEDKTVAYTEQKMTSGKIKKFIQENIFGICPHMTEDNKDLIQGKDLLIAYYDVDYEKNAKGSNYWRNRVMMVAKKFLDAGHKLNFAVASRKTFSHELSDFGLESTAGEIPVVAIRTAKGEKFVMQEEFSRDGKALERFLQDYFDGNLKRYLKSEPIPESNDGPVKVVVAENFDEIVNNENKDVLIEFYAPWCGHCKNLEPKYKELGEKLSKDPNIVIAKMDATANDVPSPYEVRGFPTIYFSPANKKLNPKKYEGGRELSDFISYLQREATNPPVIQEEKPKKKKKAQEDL

| Target | lysine labeling ratio R10:1 |
| --- | --- |
| TKT (lysine site: K144) (UniProt P29401) | 10.4 |
| TKT (lysine site: K538) (UniProt P29401) | 1.86 (active) |
| DSTN (lysine site: K19) (UniProt P60981) | 1.87 (active) |
| RAB13 (lysine site: K58) (UniProt P51153) | 13.2 |
| PDIA3 (lysine site: K433) (UniProt P30101) | 2.21 |
| GPI (lysine site: K12) (UniProt P06744) | 0.867 (active) |
| P4HB (lysine site: K309) (UniProt P07237) | 1.42 (active) |
| GPRC5A (lysine site: K16) (UniProt Q8NFJ5) | 6.52 |
| ECE1 (lysine site: K401) (UniProt P42892) | 2.77 |
| PRDX6 (lysine site: K56) (UniProt P30041) | 3.23 |
| MYH9 (lysine site: K1246) (UniProt P35579) | 0.944 (active) |
| F11R (lysine site: K97) (UniProt Q9Y624) | 18.5 |
| TFRC (lysine site: K145) (UniProt P02786) | 2.7 |
| WASF2 (lysine site: K109) (UniProt Q9Y6W5) | 1.24 (active) |
| UniProt Q15149 (lysine site: K4584) | 0.906 (active) |
| NOTCH2 (lysine site: K1353) (UniProt Q04721) | 7.44 |
| CLTC (lysine site: K619) (UniProt Q00610) | 2.75 |
| FRAS1 (lysine site: K1158) (UniProt Q86XX4) | 1.34 (active) |
| UniProt P62701 (lysine site: K106) | 2.28 |
| HSP90B1 (lysine site: K142) (UniProt P14625) | 2.93 |
| ITGB1 (lysine site: K73) (UniProt P05556) | 2.27 |
| LAMA5 (lysine site: K2481) (UniProt O15230) | 1.15 (active) |
| UniProt P62987 (lysine site: K93) | 5.44 |
